Experimental data reported in PubChem BioAssay (NCI).
Several values for one entry are separate records, joined by “and”; a condition that tells them apart may be missing. Identical values can stand only once. Compounds without any hit were thinned out: in the full panel of roughly 83,000, 20% have a hit.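 For each line, cells grew in 96-well plates with the test compound present at a single concentration for 48 hours.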 Activity calls are given as the source filed them. The calls were made as follows: active = growth percent below 10; inactive = the rest.

These compounds were tested on UO-31 renal (assay: NCI-60 one-dose screen, 48 h (100 = growth as untreated, 0 = no growth, -100 = all killed)). Conditions: 10 µM unless noted.

SMILES	growth
COc1ccc(C(=O)c2ccc(OC)c(OC)c2OC)cc1	41.8% (inactive) and 24.1% (inactive)
O=C1/C(=C/c2ccccc2)CN(C(=O)C(Cl)Cl)C/C1=C\c1ccccc1	-52.8% (active)
C=C(C)[C@@H]1CC[C@]2(C(=O)O)CC[C@]3(C)[C@H](CC[C@@H]4[C@@]5(C)CCC(N)C(C)(C)[C@@H]5CC[C@]43C)[C@@H]12 (some centres undefined)	63.4% (inactive)
N#C/C(=C\c1ccc(Br)cc1)n1nnc2c(F)cccc21	-65.9% (active)
COC1=CC(=O)C(OC)=C(O)C1=O	93.1% (inactive)
CC(C)(C)c1cc(NC(=O)Nc2ccc(-c3cn4c(n3)sc3cc(OCCN5CCOCC5)ccc34)cc2)no1	10.7% (inactive) and 28.2% (inactive)
COc1cccc(C2C(C#N)=C(N)Oc3cc(OCCCCCC[P+](c4ccccc4)(c4ccccc4)c4ccccc4)ccc32)c1 (centres undefined)	39.2% (inactive)
COc1ccc(-c2ccccc2)cc1-c1c(Nc2cc(Cl)cc(Cl)c2O)c(=O)c1=O	6.3% (active)
Cc1ccc(S(=O)(=O)Nc2cc(Sc3ccccc3)c(O)c3ccccc23)cc1	64% (inactive)
COC(=O)c1[nH]nc(OC)c1C1(C(C#N)c2nc3ccccc3s2)CCCc2ccccc21 (centres undefined)	72.4% (inactive)
COc1ccc(-c2cc(-c3cccc(Cl)c3)c(C#N)c(=O)[nH]2)c(OC)c1	85.3% (inactive)
Cc1nc(-n2[nH]c(=O)ccc2=O)sc1N=Nc1ccccc1	84.1% (inactive)
COc1ccc(-c2csc(NC(=O)CN3CCN(CCO)CC3)n2)cc1NS(=O)(=O)c1cccc2c(N(C)C)cccc12	61.4% (inactive)
COc1ccc(-c2[nH]c3ccccc3c2-c2ccc(OC)cc2)cc1	67.7% (inactive)
COc1ccc(/C=N\Nc2nc(SCC(C)C)nc(-c3ccc(OC)cc3)c2C#N)cc1	-53.5% (active)
CN(C)C(=O)c1cc2cnc(Nc3ccc(-c4csc5c(=S)cc(N6CCOCC6)oc45)cc3)nc2n1C1CCCC1	-4.43% (active)
O=C(Nc1ccc2ncsc2c1)c1csc(Nc2ccc3[nH]ncc3c2)n1	50.3% (inactive)
NS(=O)(=O)c1ccc(C(=O)N=Nc2c(O)[nH]c3c(F)cccc23)cc1	76.4% (inactive)
C/C=C(\C)C(=O)N[C@H]1CC[C@]2(C)C3CC[C@@]4(C)C(CC[C@@H]4C(C)N(C)C)C3CCC2[C@H]1OC(C)=O (some centres undefined)	-4.52% (active)
CC(=O)N1N=C(c2ccc(Nc3nc(Nc4ccc(F)cc4)nc(Nc4ccc(Cl)cc4)n3)cc2)CC1c1ccc(N(C)C)cc1 (centres undefined)	50.8% (inactive)

SMILES	growth
ON=C1CCCCCCCC1	79.9% (inactive) and 85.4% (inactive)
Cc1ccc(NC(=O)c2sc3nc(C)c(C(=O)c4ccccc4)cc3c2N)cc1	89.4% (inactive)
O=C(/C=C/c1ccc([N+](=O)[O-])cc1)c1ccccc1	74.8% (inactive)
COc1cc(CO)cc2cc3ccccc3nc12	81.7% (inactive)
O=C(Cc1ccc(F)cc1)c1ccccc1	95.6% (inactive)
COc1cc(-c2[nH]ncc2Nc2ccc(Cl)cc2)cc(OC)c1OC	42.9% (inactive)
CC1(Cc2ccccc2)CC2=C(C(=O)O1)C(c1ccccc1)NC(=O)N2 (centres undefined)	79.9% (inactive)
C=CCN1C=CC(=O)[C@H](O[Si](C)(C)C(C)(C)C)[C@@H]1/C=C/c1ccccc1	-73.4% [100 µM] (active)
Cc1ccc(-c2nc3nc(-c4ccc(Cl)cc4)nc(N4CCCNCC4)c3o2)cc1	-78.7% (active)
CC1=C2[C@@H](CC1)[C@]1(C)O[C@@](C3CC3)(C[C@H]1OC(=O)CO)[C@H]2OC(=O)/C=C/c1ccccc1	-26% (active)
CCN1CCN(C(=O)[C@]23CC[C@@H](C)[C@H](C)[C@@H]2C2=CC[C@@H]4[C@@]5(C)CCC(=O)C(C)(C)[C@@H]5CC[C@@]4(C)[C@]2(C)CC3)CC1	-9.67% (active)
CCCO/N=C/c1ccccn1	89.5% (inactive) and 93% (inactive)
CN(C)CCN1C(=O)c2c(c3c4ccccc4n4c3c3c2c2ccccc2n3C2CC(O)C(O)C4(C)O2)C1=O (centres undefined)	24.1% (inactive)
CCOC(=O)c1c(-c2ccc(C)cc2)c(C#N)c(=O)n(-c2cccc(C(F)(F)F)c2)c1N	81.6% (inactive)
CCCCCCCCCCCCCCCC(=O)O[C@@H]1[C@@H](O)[C@@H](O)C([C@H](NC(=O)[C@@H]2C[C@@H](CCC)CN2C)[C@H](C)Cl)O[C@@H]1SC (some centres undefined)	77.2% (inactive)
O=C1/C(=C/c2cn(-c3ccccc3)nc2-c2ccccc2)SC(=S)N1c1ccc(Cl)cc1	65.7% (inactive)
CN(C)CCCn1c2c(c3ccc(N4CCNCC4)cc3c1=O)C(=O)c1ccccc1-2	2.6% (active)
CCOc1ccccc1NC(=O)c1cc2ccccc2cc1O	23.7% (inactive)
COc1ccc(C/C(C)=C(/c2ccc(OCCN3CCCCCC3)cc2)c2ccc(OC(=O)c3ccccc3)cc2)cc1	88.4% (inactive)
